# Source: PubChem BioAssay (NCATS)
# Records with an inconclusive call do not appear. Where a call stands in place of a potency, no number is given. Calls of active or inactive are those of the source. The call rests on the fitted dose curve; in most records, active means well fitted curve in the direction sought with a large enough effect; inconclusive means small, poorly fitted or top-dose-only effect, or another doubt; inactive means no such curve, though single readings can be large; an effect the other way counts as inactive or inconclusive.
# Key:
# [1] = Primary qHTS for inhibitors of nuclear receptor binding SET domain protein 2 (NSD2) in an isogenic RCH-ACV NSD2 p.E1099K mutant (9B) (AID 1645876); further: nearly all actives have a fitted effect of over 70% in size; further: potency means the concentration at half of the fitted maximal effect
# [2] = Primary qHTS for inhibitors of nuclear receptor binding SET domain protein 2 (NSD2) in an RCH-ACV wild type WT cells (2C) (AID 1645877); further: nearly all actives have a fitted effect of over 70% in size; further: potency means the concentration at half of the fitted maximal effect
# [3] = target: Rap guanine nucleotide exchange factor 3 (Homo sapiens) (UniProt O95398); test: Confirmatory qHTS for agonist of cAMP-regulated guanine nucleotide exchange factor 3 (EPAC1) (AID 1645881);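 further: EPAC1 catalysed release of BODIPY-GDP from Rap1B seen as fluorescence loss; nearly all actives have a fitted effect of over 75% in size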
# Rap guanine nucleotide exchange factor 3 (Homo sapiens), sequence (O95398 whole entry, looked up): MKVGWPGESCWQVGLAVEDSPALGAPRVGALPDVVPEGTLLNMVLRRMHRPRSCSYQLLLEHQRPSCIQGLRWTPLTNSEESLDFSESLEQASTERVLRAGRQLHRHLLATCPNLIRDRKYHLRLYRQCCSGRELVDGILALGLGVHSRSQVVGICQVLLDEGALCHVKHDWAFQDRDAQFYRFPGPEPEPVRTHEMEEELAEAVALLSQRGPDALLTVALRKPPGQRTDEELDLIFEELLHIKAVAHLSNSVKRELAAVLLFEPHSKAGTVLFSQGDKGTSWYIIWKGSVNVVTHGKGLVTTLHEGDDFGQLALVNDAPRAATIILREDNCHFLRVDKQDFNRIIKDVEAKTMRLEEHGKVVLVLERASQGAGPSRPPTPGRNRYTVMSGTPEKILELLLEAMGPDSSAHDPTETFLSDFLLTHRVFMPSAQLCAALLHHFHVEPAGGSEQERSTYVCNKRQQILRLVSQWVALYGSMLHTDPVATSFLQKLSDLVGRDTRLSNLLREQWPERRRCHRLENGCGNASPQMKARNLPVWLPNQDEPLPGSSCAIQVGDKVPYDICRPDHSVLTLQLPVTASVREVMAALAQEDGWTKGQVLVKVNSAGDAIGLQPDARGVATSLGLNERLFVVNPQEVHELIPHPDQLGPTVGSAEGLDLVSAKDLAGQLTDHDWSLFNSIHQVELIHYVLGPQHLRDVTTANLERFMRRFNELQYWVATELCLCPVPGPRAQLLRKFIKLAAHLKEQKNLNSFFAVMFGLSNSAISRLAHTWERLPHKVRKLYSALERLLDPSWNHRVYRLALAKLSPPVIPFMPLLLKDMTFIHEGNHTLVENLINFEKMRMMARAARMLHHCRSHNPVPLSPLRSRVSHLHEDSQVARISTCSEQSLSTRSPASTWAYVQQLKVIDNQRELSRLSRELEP
# [4] = target: Rap guanine nucleotide exchange factor 4 (Homo sapiens) (UniProt Q8WZA2); test: Confirmatory qHTS for agonist of cAMP-regulated guanine nucleotide exchange factor 4 (EPAC2) (AID 1645884);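 further: nucleotide exchange releases bodipy-GDP from Rap1 and this lowers its fluorescence; nearly all actives have a fitted effect of over 65% in size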
# Rap guanine nucleotide exchange factor 4 (Homo sapiens), sequence (Q8WZA2 whole entry, looked up): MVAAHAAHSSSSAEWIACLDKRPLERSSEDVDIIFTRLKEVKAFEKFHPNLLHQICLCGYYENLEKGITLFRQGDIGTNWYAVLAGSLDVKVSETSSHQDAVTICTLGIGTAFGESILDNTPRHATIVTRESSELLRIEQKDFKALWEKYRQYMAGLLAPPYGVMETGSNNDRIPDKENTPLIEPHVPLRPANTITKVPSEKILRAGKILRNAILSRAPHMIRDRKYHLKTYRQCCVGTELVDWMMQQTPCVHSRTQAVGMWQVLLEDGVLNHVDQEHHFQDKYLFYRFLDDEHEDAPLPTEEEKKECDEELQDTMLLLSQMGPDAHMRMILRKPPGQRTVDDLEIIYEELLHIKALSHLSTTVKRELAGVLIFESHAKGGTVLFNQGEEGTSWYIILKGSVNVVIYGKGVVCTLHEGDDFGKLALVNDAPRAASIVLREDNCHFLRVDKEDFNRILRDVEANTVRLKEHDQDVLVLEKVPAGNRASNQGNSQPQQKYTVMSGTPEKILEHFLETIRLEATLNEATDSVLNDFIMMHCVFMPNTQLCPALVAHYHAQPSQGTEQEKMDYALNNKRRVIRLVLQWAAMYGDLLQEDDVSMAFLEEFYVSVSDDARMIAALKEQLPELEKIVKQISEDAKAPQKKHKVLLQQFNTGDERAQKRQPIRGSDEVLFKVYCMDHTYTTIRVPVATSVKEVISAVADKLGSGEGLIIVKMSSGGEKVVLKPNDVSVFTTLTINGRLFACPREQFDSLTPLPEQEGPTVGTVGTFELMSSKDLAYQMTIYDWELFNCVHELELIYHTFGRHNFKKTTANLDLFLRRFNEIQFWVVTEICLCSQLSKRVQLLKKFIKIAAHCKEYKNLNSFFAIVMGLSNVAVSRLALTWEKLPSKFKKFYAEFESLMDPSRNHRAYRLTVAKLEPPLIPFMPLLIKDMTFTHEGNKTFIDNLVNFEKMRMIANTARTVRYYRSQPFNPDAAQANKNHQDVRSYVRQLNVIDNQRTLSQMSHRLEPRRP
# [5] = target: Rap guanine nucleotide exchange factor 4 (Homo sapiens) (UniProt Q8WZA2); test: Confirmatory qHTS for antagonist of cAMP-regulated guanine nucleotide exchange factor 4 (EPAC2) (AID 1645885); further: nearly all actives have a fitted effect of over 25% in size; further: potency means the concentration at half of the fitted maximal effect
# [6] = target: Rap guanine nucleotide exchange factor 3 (Homo sapiens) (UniProt O95398); test: Confirmatory qHTS for antagonist of cAMP-regulated guanine nucleotide exchange factor 3 (EPAC1) (AID 1645880); further: nearly all actives have a fitted effect of over 55% in size
# Outline: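 Released BODIPY-GDP fluoresces less than Rap1-bound BODIPY-GDP; the signal is followed at 480/540 nm at 5-min intervals over 30 min, after 5 min at room temperature. Reactions contain 100 nM EPAC1, 250 nM RAP1B-BODIPY-GDP and 50 uM GDP; results are normalized to ATA and DMSO.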
# [7] = target: Rap guanine nucleotide exchange factor 3 (Homo sapiens) (UniProt O95398); test: Counterscreen qHTS for antagonist of cAMP-regulated guanine nucleotide exchange factor 3 (EPAC1) (AID 1645888)
# Outline: (§1)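 Rap1B–BODIPY-GDP (250 nM) with 50 uM GDP; compounds pin-transferred to 9.74 nM–152 uM final (activator) or from 7.32 nM upwards (inhibitor). Fluorescence Ex/Em 480/540 nm read at 5 and 30 min, then after adding cAMP or buffer, at room temperature.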
# [8] = target: Rap guanine nucleotide exchange factor 3 (Homo sapiens) (UniProt O95398); test: Counterscreen qHTS for agonist of cAMP-regulated guanine nucleotide exchange factor 3 (EPAC1) (AID 1645889); further: nearly all actives have a fitted effect of over 40% in size
# Outline: as §1
smiles,measurement,setting,value
CCCN(CCC)c1c([N+](=O)[O-])cc(S(N)(=O)=O)cc1[N+](=O)[O-],Potency,[1],9.69 µM (active)
same,Potency,[2],12.2 µM (active)
same,outcome,[3],inactive
same,outcome,[4],inactive
same,Potency,[5],89.7 µM (active)
COCCOCCO,Potency,[2],inactive
c1cc2ccc3cccc4ccc(c1)c2c34,Potency,[1],inactive
same,Potency,[2],inactive
O=C(O)CCCOc1ccc(Cl)cc1Cl,Potency,[1],inactive
same,Potency,[2],inactive
Cc1ccc(Cl)c(O)c1,Potency,[1],inactive
same,Potency,[2],inactive
Nc1ccc(N=Nc2ccccc2)cc1,Potency,[1],6.11 µM (active)
same,Potency,[2],6.86 µM (active)
COC[C@H]1OC(=O)c2coc3c2[C@@]1(C)C1=C(C3=O)[C@@H]2CC[C@H](O)[C@@]2(C)C[C@@H]1OC(C)=O,Potency,[1],0.58 µM (active)
same,Potency,[2],0.58 µM (active)
O=[N+]([O-])c1c2ccccc2cc2ccccc12,Potency,[2],inactive
Fc1cc(Br)ccc1CBr,Potency,[1],inactive
same,Potency,[2],inactive
CC(C)N(CCNC(=O)CN1CCCC1=O)C(C)C,Potency,[1],inactive
same,Potency,[2],inactive
CC1=C(C(=O)O)N2C(=O)[C@@H](N)[C@H]2SC1,Potency,[1],inactive
same,Potency,[2],inactive
CS(=O)(=O)c1ccc(C(=O)C2C(=O)CCCC2=O)c([N+](=O)[O-])c1,Potency,[1],inactive
same,Potency,[2],inactive
O=C(O)c1cc(Oc2ccc(C(F)(F)F)cc2Cl)ccc1[N+](=O)[O-],Potency,[2],inactive
CN[C@@H](C)[C@H](O)c1ccccc1,Potency,[1],inactive
same,Potency,[2],inactive
Cc1nc(-c2ccc(-c3ccc(C(=O)N4CCc5cc6c(cc54)C4(CCN(C)CC4)CO6)cc3)c(C)c2)no1,outcome,[6],inactive
same,outcome,[3],inactive
same,Potency,[5],inactive
O=S(=O)(O)C(F)(F)C(F)(F)C(F)(F)C(F)(F)F,Potency,[1],inactive
same,Potency,[2],inactive
Nc1ccc(Sc2ccc(N)cc2)cc1,Potency,[2],34.4 µM (active)
COC(C)(C)CCCC(C)C/C=C/C(C)=C/C(=O)OC(C)C (stereo not given),Potency,[1],inactive
same,Potency,[2],inactive
CC(N[C@H]1C[C@H]1c1ccccc1)c1ccc2c(c1)OCCO2 (stereo not given in full),Potency,[1],inactive
same,Potency,[2],inactive
CCCCOC(=O)c1ccccc1C(=O)OCc1ccccc1,outcome,[6],inactive
same,outcome,[3],inactive
same,activation,[4],4.15% [at 17.1 µM] (inactive)
same,outcome,[7],inactive
same,outcome,[8],inactive
O=C(O)COc1nc(Cl)c(Cl)cc1Cl,Potency,[1],inactive
same,Potency,[2],inactive
